High-throughput results as filed in PubChem BioAssay.
Tau fibril FP: blocks human tau fibril formation measured by polarization. P10636. K18 P301L tau heparin fibrillization, Alexa594 FP, 6 h. Potency, µM (titrated, usually from 57.7 µM), inactives show top-dose activity, negative = inhibition, actives largely listed as inhibitors. 0.39% of 280,000 active. AID 1468; note: potency is the fitted concentration of half-maximal effect; nearly all actives have a fitted effect of over 55% in size
Target sequence (P10636 561-689 P618L limits assumed): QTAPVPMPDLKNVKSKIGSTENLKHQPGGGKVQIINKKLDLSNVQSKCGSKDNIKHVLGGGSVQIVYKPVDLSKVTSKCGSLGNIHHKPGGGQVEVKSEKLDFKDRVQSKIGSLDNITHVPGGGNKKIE
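FP of Alexa 594-tau after heparin (20 uM) induction. Substrate: human K18 P301L, 15 uM unlabeled, 0.24 uM labeled. Buffer 100 mM sodium acetate pH 7. 6 hr, 37 C.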
FBPA coupling cs: counter-screen for Giardia aldolase inhibitors: coupling enzyme system; coupling enzyme system counterscreen, AmpLite Red fluorescence; activity change, negative = inhibition, % at 58.2 µM, hits read low; 0.67% of 290,000 active; in the data active = activity change below about -30%
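Activity here indicates interference with the coupling reaction, not aldolase inhibition. Compounds at 57.5 uM final met coupling enzymes for 10 min at RT; substrate and AmpLite Red detection followed, with a 525/598 nm fluorescence read after 20 min.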
Tau fluor cs: counter-screen for tau fibril formation inhibitors; tau K18 P301L Alexa594 fluorescence, heparin fibrillization; 0.93% of 280,000 active; AID 1463; Potency, µM (titrated, usually from 57.7 µM), without a hit: top-dose activity change, negative = decrease; note: potency is the fitted concentration of half-maximal effect; nearly all actives have a fitted effect of over 55% in size
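Human tau K18 P301L (15 uM unlabeled, 0.24 uM Alexa 594-labeled) in 100 mM sodium acetate pH 7 with 20 uM heparin, 6 hr at 37 C. ThT 30 uM added, 1 hr ambient; Alexa 594 FP and total fluorescence read at 555/632 nm.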
Tau fibril ThT: inhibitors of human tau fibril formation, thioflavin T binding | P10636 | Potency, µM (series often up to 57.4 µM), for inactives: at the top dose activity, negative = inhibition, hits mostly inhibitors | recombinant tau K18 P301L, heparin-induced fibrillization, ThT fluorescence | 2.1% of 270,000 active; note: potency is the fitted concentration of half-maximal effect; nearly all actives have a fitted effect of over 55% in size
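Fibril formation assay: tau K18 P301L at 15 uM with trace Alexa 594 label, heparin inducer 20 uM, pH 7 sodium acetate buffer, 37 C for 6 hr; endpoint ThT signal.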
Sfp inh: inhibitors of Bacillus subtilis Sfp phosphopantetheinyl transferase. Q9F4F7. Biochemical Sfp PPTase activity, qHTS. Potency, µM, inactives show largest response in the series, negative = inhibition, most hits filed as inhibitors. 3.5% of 310,000 active. AID 1490;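 note: the enzyme is Sfp with the accession as filed and its product quenches rhodamine fluorescence; potency is the fitted concentration of half-maximal effect; 0% = enzyme reaction without inhibitor and -100% = no enzyme wells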
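Compounds were incubated with enzyme (final 15 nM) for 15 min at room temperature before substrate addition started the reaction. Fluorescence at 525 nm excitation, 598 nm emission was recorded immediately and after 30 minutes.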
Starred values were filed as active, the others as inactive; ? = inconclusive; · = not tested or not shown; [ ] = another dose, or the depositor's remark. An excerpt weighted towards active compounds, which were near 5.2% of everything screened. Unless noted, calls come from the whole dose curve; as a rule, active = well fitted curve in the direction sought with a large enough effect; inconclusive = small, poorly fitted or top-dose-only effect, or another doubt; inactive = no such curve, though single readings can be large; an effect the other way counts as inactive or inconclusive. Unless noted, % is set by controls: 0 for no effect and ±100 for the full control effect.

SMILES	Tau fibril FP	FBPA coupling cs	Tau fluor cs	Tau fibril ThT	Sfp inh
CCOC(=O)c1c(NC(=O)CSc2nnc(-c3ccccc3)n2CC)sc(C(C)=O)c1C	1%	3	-4%	-10%	14%
COc1ccccc1CN1CCN(C(CC(C)C)c2nnnn2Cc2cccs2)CC1 (centres undefined)	4%	1	-14%	-2%	89µM*
COc1ccccc1C1CC(=O)NC(C)=C1C(=O)OCC(C)C (centres undefined)	5%	1	-1%	-4%	13%
CC(C)(C)C1CCC2(CC1)C(C#N)=C(SCC(=O)Nc1ccccc1)NC(=O)C2C#N (centres undefined)	22µM*	1	?	6%	33%
O=C1NN(C(=O)Nc2ccc(Br)cc2)C(c2ccccc2)C1c1ccccc1 (centres undefined)	·	1	·	·	8%
COC(=O)CSc1nc2ccccc2nc1SCC(=O)OC	-5%	-9	-14%	-11%	50µM*
CCOC(=O)C1=C(SCC)c2cc3c(n2C1=O)CCCC3	?	-4	?	11µM*	-24%
CCC(=O)NC1Cc2ccccc2C(c2ccccc2)C1 (centres undefined)	-5%	·	-5%	0%	-6%
Cc1cc(C)cc(OC(C)C(=O)Nc2ccccc2C(=O)NCc2cccnc2)c1 (centres undefined)	·	-1	·	·	35µM*
COc1cc(C(=O)Oc2c(OC)cc(C(=S)N3CCOCC3)cc2OC)cc(OC)c1OC	·	0	·	·	9%
NC(=O)c1c(N)sc2c1CCCC2	?	-20	-25%	22µM*	25µM*
Cc1oc(-c2ccc(C(F)(F)F)cc2)nc1CN(Cc1ccccn1)C[C@@H]1CCC(=O)N1	-2%	2	-4%	-9%	-19%
CCSc1ncc(Cl)c(C(=O)N(Cc2ccccc2)c2ccc(OC)cc2)n1	0%	·	-11%	-8%	·
O=c1c2cnn(-c3ccc(Cl)cc3)c2ncn1Cc1ccc(Cl)cc1Cl	-12%	·	-6%	-1%	·
CC(=O)Nc1sc2c(c1C(c1ccccn1)N1CCCC1)CCCC2 (centres undefined)	-12%	-8	-5%	-9%	45µM*
CCCCN(Cc1cccs1)S(=O)(=O)c1cc(-c2cc(C)no2)ccc1C	-5%	·	-23%	-1%	·
C/C=C\C=C\C(=O)N1CC2(CC(c3cccc(NC(=O)CC(c4ccccc4)c4ccccc4)c3)=NO2)C[C@H]1C(N)=O (some centres undefined)	1%	1	-1%	-8%	45µM*
OCCCc1cn(-c2ccccc2)c2ccccc12	-3%[2.34 µM]	4	-8%[2.34 µM]	2%	19%
CCc1nnc(N/N=C/c2ccccc2F)n1N	-1%	-19	-1%	-14%	50µM*
CC(=O)OCC1OC(C#Cc2ccc(F)cc2F)C=CC1OC(C)=O (centres undefined)	?	0	-13%[11.6 µM]	?	-5%
CCC1CC=CC2C1C(=O)N(Cc1ccccc1)C2c1cccc([N+](=O)[O-])c1 (centres undefined)	·	1	·	·	-26%
CCOC(=O)c1ccc(-n2c(N)c(C(=O)NCc3ccco3)sc2=S)cc1	0%	-11	-22%	?	35µM*
O=[N+]([O-])c1ccc(N/N=C/c2ccccc2)c(F)c1	15%	0	?	7.1µM*	-27%
c1csc(C2C3=C(Nc4ncnn42)c2ccccc2OC3)c1 (centres undefined)	-6%	-3	-4%	-13%	50µM*
COc1ccc(NC(=O)c2ccc(-c3ccc([N+](=O)[O-])cc3)o2)cc1OC	6%	-1	11µM*[quencher]	5µM*	1%
SMILES	Tau fibril FP	FBPA coupling cs	Tau fluor cs	Tau fibril ThT	Sfp inh
CC(C)C[C@H](N)c1nnc(S(=O)(=O)Cc2ccc(F)cc2)o1	?	5	-3%	-1%	14µM*
O=C(NCCN1CCOCC1)C1(C(F)(F)F)CC(CCCO)CCCO1 (centres undefined)	·	2	·	·	16%
O=C(Cl)CCCCCCCC(=O)Cl	·	-3	·	·	-3%
Oc1c(Cl)cc(Cl)c2c1NCCC2	?	-48*	?	14µM*	16µM*
Cc1ccc(-c2nnc(Nc3ccc(Br)cc3)c3ccccc23)cc1S(=O)(=O)N1CCOCC1	-29%	·	-17%	13%	·
CCOc1ccccc1NS(=O)(=O)c1ccc2oc(=O)c3ncn(C)c3c2c1	-4%	·	1%	11%	·
Oc1ccc2ccccc2c1C=Nc1ccc(Cl)cn1	6%	-46*	1%	-1%	-12%
COCCNC(=S)NNc1ccc(Cl)c(C(=O)O)c1	?	-2	-14%	?	4µM*
Nc1nnc(CC(=O)N/N=C/c2ccc(-c3cccc(C(=O)O)c3)o2)s1	-1%	0	6%	·	40µM*
Cc1ccc(-n2c(N)c(C(=O)N3CCN(C)CC3)sc2=S)cc1	?	-34*	-11%	?	-93%
COCCCN(C(=S)Nc1cc(Cl)cc(Cl)c1)C(C)c1ccccn1 (centres undefined)	-6%	-1	-29%	?	25µM*
Cc1ccc(S(=O)(=O)NN2C(=O)/C(=C/c3cccc(F)c3)SC2=S)cc1	·	8	·	·	-1%
COc1ccc(NC(=O)C(NS(=O)(=O)c2cccc3nsnc23)c2ccccc2)cc1 (centres undefined)	-4%	·	-27%	-10%	·
CCOc1ccc(N2C(=O)CC(Sc3n[nH]c(-c4ccccc4)n3)C2=O)cc1 (centres undefined)	0%	0	1%	?	?
CCOC(=O)c1nc(Nc2ccc(N3CCC(C)CC3)cc2)c2ccccc2n1	13%	-1	11µM*[quencher]	?	-12%
CC(=O)N1CCN(c2ccc(NCc3cccs3)cc2)CC1	?	-11	-30%	28µM*	22µM*
CCC(Sc1nc2n[nH]c(C)c2c(=N)n1-c1ccc(Br)cc1)C(=O)N(CC)CC (centres undefined)	-12%	·	-21%	-1%	·
COc1ccccc1NC(=O)CSc1sc2c(O)cc(=O)[nH]c2c1C#N	·	-1	·	·	40µM*
COc1cccc(/C=N/Nc2nc3ccccc3[nH]2)c1O	13%	-6	-30%	?	-9%
O=C(Cn1c(=O)n(CCc2ccccc2)c(=O)c2c3c(sc21)CCCC3)Nc1ccc(F)c(F)c1	?	·	-9%	21%	·
CCc1ccccc1-n1c(N)c(C(=O)OC)c2nc3ccccc3nc21	4%	·	-12%	-4%	·
CCOC(=O)c1cc2c(=O)n3ccccc3nc2n(Cc2ccco2)c1=NC(=O)c1cccc(C)c1	-8%	·	-18%	-12%	·
Cc1cc(NC(=O)c2cc(-c3ccc(F)cc3)on2)nn1Cc1ccc(Cl)cc1	-11%	·	-1%	4%	·
